Test results from PubChem BioAssay.
For some of these results: Potency and affinity values are given separately. Calls of active or inactive are those of the source. Unless noted, no rule for the calls is given here.

How the values were obtained:
[1] = antimalarial activity against Dd2 strain (AID 2302;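 active = growth inhibition above 50% at the single 2 µM test dose, taken to imply half-maximal potency below 2 µM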;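 also: 0% = DMSO untreated growth and 100% = chloroquine plus artemisinin killed control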); conditions: P. falciparum Dd2 in RBCs, LDH growth readout, 72 h; at 2 µM; stronger effect = higher value
[2] = HepG2 cytotoxicity, primary screen, cytotoxicity control for P. falciparum antimalarial project, cell-based, ATP luminescence (AID 2303;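 active = inhibition above 50%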;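 also: 0% = DMSO wells and 100% = digitonin-killed cells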); conditions: HepG2 viability, 24-48 h, at 10 µM, stronger effect = higher value
[3] = target: L-lactate dehydrogenase (Plasmodium falciparum (isolate CDC / Honduras)) (UniProt Q27743); test: PfLDH activity inhibition – cell lysate, 3D7 strain, counter-screen for P. falciparum growth inhibition project (AID 2304);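 also: 0% = vehicle and 100% = reference inhibitor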; conditions: P. falciparum 3D7 crude extract, LDH APAD/NBT absorbance; at 2 µM; stronger effect = higher value
Sequence of L-lactate dehydrogenase (Plasmodium falciparum (isolate CDC / Honduras)) (Q27743 whole entry, looked up): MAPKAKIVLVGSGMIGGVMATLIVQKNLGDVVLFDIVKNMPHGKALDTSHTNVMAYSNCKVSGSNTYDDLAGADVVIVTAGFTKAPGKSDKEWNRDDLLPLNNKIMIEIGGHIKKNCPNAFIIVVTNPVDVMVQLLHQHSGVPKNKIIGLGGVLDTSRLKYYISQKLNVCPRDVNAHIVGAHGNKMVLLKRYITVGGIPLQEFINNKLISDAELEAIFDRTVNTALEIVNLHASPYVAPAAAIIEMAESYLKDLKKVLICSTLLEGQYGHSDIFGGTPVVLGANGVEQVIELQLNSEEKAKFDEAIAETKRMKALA

[4] = inhibition of 3D7 malaria parasite growth – strain 3D7 (AID 2306);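 also: 0% = DMSO wells and 100% = chloroquine plus artemisinin control wells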; conditions: P. falciparum 3D7 erythrocytic growth, LDH absorbance, 72 h; at 2 µM; stronger effect = higher value
[5] = target: Calcium-dependent protein kinase 1 (Plasmodium falciparum (isolate 3D7)) (UniProt P62344); test: PfCDPK1 kinase inhibitors, biochemical, TCAMS library (AID 1159585; cut-off not given, nearly all actives have IC50 up to about 0.98 µM;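 also: inhibitors leave more ATP so luminescence rises with inhibition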); conditions: recombinant PfCDPK1, Kinase-Glo ATP depletion luminescence
Sequence of Calcium-dependent protein kinase 1 (Plasmodium falciparum (isolate 3D7)) (P62344 whole entry, looked up): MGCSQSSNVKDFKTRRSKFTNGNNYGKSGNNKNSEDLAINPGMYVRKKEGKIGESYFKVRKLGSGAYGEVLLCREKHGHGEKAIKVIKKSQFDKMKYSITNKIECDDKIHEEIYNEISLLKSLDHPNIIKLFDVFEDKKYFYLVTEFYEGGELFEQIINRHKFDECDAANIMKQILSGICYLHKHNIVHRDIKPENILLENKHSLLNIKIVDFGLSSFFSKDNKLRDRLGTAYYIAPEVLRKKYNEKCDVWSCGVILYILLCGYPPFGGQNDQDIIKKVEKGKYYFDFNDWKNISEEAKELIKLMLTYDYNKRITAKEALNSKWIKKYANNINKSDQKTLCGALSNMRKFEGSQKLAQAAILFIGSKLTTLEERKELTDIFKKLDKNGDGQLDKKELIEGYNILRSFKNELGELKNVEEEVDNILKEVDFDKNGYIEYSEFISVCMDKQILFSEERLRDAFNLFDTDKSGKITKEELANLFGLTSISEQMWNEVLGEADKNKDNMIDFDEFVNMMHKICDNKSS

[6] = target: Plasmodium falciparum protein kinase 6 (PK6, PF3D7_1337100) (UniProt Q8IDW1); test: PfPK6 kinase inhibitors, biochemical, TCAMS library (AID 1159586); conditions: recombinant PfPK6, Kinase-Glo ATP depletion luminescence
Sequence of Plasmodium falciparum protein kinase 6 (PK6, PF3D7_1337100) (Q8IDW1 1-305): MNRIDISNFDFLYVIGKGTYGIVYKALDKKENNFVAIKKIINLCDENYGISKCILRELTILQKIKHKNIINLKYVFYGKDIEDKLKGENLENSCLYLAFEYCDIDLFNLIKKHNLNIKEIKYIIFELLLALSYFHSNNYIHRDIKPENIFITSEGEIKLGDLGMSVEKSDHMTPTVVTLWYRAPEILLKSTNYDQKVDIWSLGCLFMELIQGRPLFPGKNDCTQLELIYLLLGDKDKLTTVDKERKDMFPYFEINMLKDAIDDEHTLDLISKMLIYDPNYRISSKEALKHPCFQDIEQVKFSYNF

[7] = target: Protein kinase 7 (PK7), Plasmodium falciparum 3D7 (PF3D7_0213400) (UniProt Q7YTF7); test: inhibition of Plasmodium PK7 catalytic activity – biochemical, TCAMS antimalarial set, Kinase-Glo luminescence (AID 1159587); conditions: recombinant PfPK7, Kinase-Glo ATP depletion luminescence
Sequence of Protein kinase 7 (PK7), Plasmodium falciparum 3D7 (PF3D7_0213400) (Q7YTF7 1-343): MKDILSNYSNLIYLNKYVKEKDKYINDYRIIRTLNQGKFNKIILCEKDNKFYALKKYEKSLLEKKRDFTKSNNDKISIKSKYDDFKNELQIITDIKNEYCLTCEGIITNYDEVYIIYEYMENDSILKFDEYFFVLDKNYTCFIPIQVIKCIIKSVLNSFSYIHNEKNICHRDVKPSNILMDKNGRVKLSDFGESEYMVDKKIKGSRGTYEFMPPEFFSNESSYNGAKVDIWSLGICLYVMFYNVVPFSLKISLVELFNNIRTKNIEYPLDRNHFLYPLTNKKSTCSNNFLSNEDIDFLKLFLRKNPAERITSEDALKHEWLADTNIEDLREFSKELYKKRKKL

[8] = target: Calcium-dependent protein kinase 4 (Plasmodium falciparum (isolate 3D7)) (UniProt Q8IBS5); test: PfCDPK4 kinase inhibitors, biochemical, TCAMS library (AID 1159588; cut-off not given, nearly all actives have IC50 up to about 0.91 µM); conditions: recombinant PfCDPK4, Kinase-Glo ATP depletion luminescence
Sequence of Calcium-dependent protein kinase 4 (Plasmodium falciparum (isolate 3D7)) (Q8IBS5 whole entry, looked up): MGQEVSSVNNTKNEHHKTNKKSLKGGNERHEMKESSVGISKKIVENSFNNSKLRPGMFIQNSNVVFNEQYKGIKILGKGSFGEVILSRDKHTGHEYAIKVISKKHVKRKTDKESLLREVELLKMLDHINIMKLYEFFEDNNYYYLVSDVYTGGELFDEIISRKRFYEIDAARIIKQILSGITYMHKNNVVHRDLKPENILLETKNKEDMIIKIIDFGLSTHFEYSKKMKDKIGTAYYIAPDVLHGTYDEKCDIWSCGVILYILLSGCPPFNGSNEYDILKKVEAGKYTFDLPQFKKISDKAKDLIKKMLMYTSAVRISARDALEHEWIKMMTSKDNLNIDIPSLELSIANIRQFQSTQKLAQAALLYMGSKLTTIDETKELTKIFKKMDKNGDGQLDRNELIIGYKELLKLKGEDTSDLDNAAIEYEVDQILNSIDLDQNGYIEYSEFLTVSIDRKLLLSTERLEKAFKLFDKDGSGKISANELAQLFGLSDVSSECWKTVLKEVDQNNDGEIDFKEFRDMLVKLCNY

Cc1cc(N2CCNCC2)c2cc(NC(=O)Nc3ccc(Cl)c(Cl)c3)ccc2n1
active: growth inhibition [1] 86% | growth inhibition [4] 100%
inactive: inhibition [2] 23% | inhibition [3] -2% | outcome [5] | outcome [6] | outcome [7] | outcome [8]

CN(C)CCOc1cc(NC(=O)Nc2ccc(Cl)cc2C(F)(F)F)ccc1I
inactive: growth inhibition [1] 16% | inhibition [2] -2% | inhibition [3] 5% | outcome [5] | outcome [6] | outcome [7] | outcome [8]
active: growth inhibition [4] 96%

O=S(=O)(NCCN1CCCC1)c1ccc(-c2ccc(CNCc3ccccc3)cc2)cc1
inactive: growth inhibition [1] 28% | inhibition [2] 47% | inhibition [3] 5% | outcome [5] | outcome [6] | outcome [7] | outcome [8]
active: growth inhibition [4] 99%

COc1ccc(NC(=O)c2cn(-c3ccc(C(C)(C)C)cc3)nc2C)cc1N1CCN(C)CC1
inactive: inhibition [2] 33% | inhibition [3] 0% | outcome [5] | outcome [6] | outcome [7] | outcome [8]
active: growth inhibition [1] 71% | growth inhibition [4] 96%

Cc1ccc(Nc2nc(C)cc(Nc3cccc(C#N)c3)n2)cc1
active: growth inhibition [1] 96% | growth inhibition [4] 101%
inactive: inhibition [2] 14% | inhibition [3] 4% | outcome [5] | outcome [6] | outcome [7] | outcome [8]

COc1ccc(OC)c(-c2ccc(=O)n(CC(=O)Nc3cccc4ccccc34)n2)c1
active: growth inhibition [1] 95% | growth inhibition [4] 101%
inactive: inhibition [2] -9% | inhibition [3] 3% | outcome [5] | outcome [6] | outcome [7] | outcome [8]

CCn1c(SCc2ccc(F)cc2)nc2sc3c(c2c1=O)CCN(C)C3
active: growth inhibition [1] 81% | growth inhibition [4] 95%
inactive: inhibition [2] 2% | inhibition [3] 3% | outcome [5] | outcome [6] | outcome [7] | outcome [8]

COc1cc2c(cc1OC)C(c1ccc(Br)cc1)CN(C)CC2 (stereo not drawn)
active: growth inhibition [4] 86%
inactive: growth inhibition [1] -3% | inhibition [2] 8% | inhibition [3] -3% | outcome [5] | outcome [6] | outcome [7] | outcome [8]

CN1CCC(c2ccc(NC(=O)c3ccc(-c4cccc(C(F)(F)F)c4)o3)cc2)CC1
inactive: growth inhibition [1] 23% | inhibition [2] 23% | inhibition [3] -3% | outcome [5] | outcome [6] | outcome [7] | outcome [8]
active: growth inhibition [4] 86%

NC(=O)c1ccc(NCC(=O)Nc2cccc(-c3cccc(-c4nc5ccc(C(F)(F)F)cc5[nH]4)c3)c2)cc1
inactive: growth inhibition [1] 41% | inhibition [2] 32% | inhibition [3] 1% | outcome [5] | outcome [6] | outcome [7] | outcome [8]
active: growth inhibition [4] 99%

Oc1cccc(Nc2nc(NCC3CCCO3)c3ccccc3n2)c1 (stereo not drawn)
inactive: inhibition [2] -9% | inhibition [3] -1% | outcome [5] | outcome [6] | outcome [7] | outcome [8]
active: growth inhibition [1] 87% | growth inhibition [4] 100%

CN1CCC(N2CCN(Cc3cccc(-c4cccc(-c5nc6ccccc6[nH]5)c4)c3)CC2)CC1
inactive: inhibition [2] 19% | inhibition [3] -1% | outcome [5] | outcome [6] | outcome [7] | outcome [8]
active: growth inhibition [1] 100% | growth inhibition [4] 100%

CCc1cc(C(=O)c2cccc(C)c2)c(NC(=O)CN2CCN(C(=O)c3ccco3)CC2)s1
inactive: inhibition [2] -13% | inhibition [3] -5% | outcome [5] | outcome [6] | outcome [7] | outcome [8]
active: growth inhibition [1] 85% | growth inhibition [4] 91%

O=C(N[C@H]1CCCC[C@H]1C(=O)O)c1ccccc1
inactive: growth inhibition [1] 3% | inhibition [2] 7% | inhibition [3] -5% | outcome [5] | outcome [6] | outcome [7] | outcome [8]
active: growth inhibition [4] 95%

c1ccc(N2CCN(c3cc(-c4cccnc4)nc(-c4ccncc4)n3)CC2)nc1
active: growth inhibition [4] 99%
inactive: growth inhibition [1] 22% | inhibition [2] 22% | inhibition [3] -2% | outcome [5] | outcome [6] | outcome [7] | outcome [8]

O=C1NC(=O)C(c2ccc(Cl)cc2)=C1Nc1cccc(S(=O)(=O)C(F)(F)F)c1
inactive: inhibition [2] 1% | inhibition [3] -2% | outcome [5] | outcome [6] | outcome [7] | outcome [8]
active: growth inhibition [1] 51% | growth inhibition [4] 99%

O=C(NCC(CCCN1CCC(c2c[nH]c3ccccc23)CC1)c1ccccc1)Nc1ccc(Cl)c(Cl)c1 (stereo not drawn)
inactive: inhibition [2] 38% | inhibition [3] 1% | outcome [5] | outcome [6] | outcome [7] | outcome [8]
active: growth inhibition [1] 64% | growth inhibition [4] 101%

CN1CCC(N(C)C(=O)C=Cc2cn(-c3ccccc3)nc2-c2cc3ccccc3o2)CC1
inactive: growth inhibition [1] 5% | inhibition [2] 38% | inhibition [3] 2% | outcome [5] | outcome [6] | outcome [7] | outcome [8]
active: growth inhibition [4] 92%

Cc1ccc(NC(=O)Nc2ccc(Cl)cc2)cc1-c1ccc(C(=O)Nc2ccncc2)cc1
active: growth inhibition [1] 63% | inhibition [2] 54% | growth inhibition [4] 99%
inactive: inhibition [3] -1% | outcome [5] | outcome [6] | outcome [7] | outcome [8]

COc1cc2c(cc1OC)CN(CCCCNC(=O)c1ccc(NC(=O)c3cc(Cl)cc(Cl)c3)cc1)CC2
active: growth inhibition [1] 75% | growth inhibition [4] 99%
inactive: inhibition [2] 19% | inhibition [3] -6% | outcome [5] | outcome [6] | outcome [7] | outcome [8]

CCCc1ccc(S(=O)(=O)NC2CCN(c3ccnc(Nc4ccc(F)cc4)n3)C2)cc1 (stereo not drawn)
active: growth inhibition [1] 56% | growth inhibition [4] 95%
inactive: inhibition [2] 40% | inhibition [3] -6% | outcome [5] | outcome [6] | outcome [7] | outcome [8]

COc1ccc(Br)cc1/C=C/C(=O)Nc1cccc(C2CCN(C)CC2)c1
inactive: growth inhibition [1] 37% | inhibition [2] 44% | inhibition [3] -2% | outcome [5] | outcome [6] | outcome [7] | outcome [8]
active: growth inhibition [4] 95%

O=C(Nc1ccc(Oc2cccnc2)cc1)C1CCN(Cc2cc(Cl)ccc2O)CC1
inactive: growth inhibition [1] 1% | inhibition [2] 37% | inhibition [3] -2% | outcome [5] | outcome [6] | outcome [7] | outcome [8]
active: growth inhibition [4] 83%

Cc1cc(NC(=O)NCCN2CCC(NS(=O)(=O)c3ccc(C(F)(F)F)cc3)C2)c2ccccc2n1 (stereo not drawn)
active: growth inhibition [4] 96%
inactive: growth inhibition [1] 39% | inhibition [2] 15% | inhibition [3] -3% | outcome [5] | outcome [6] | outcome [7] | outcome [8]

FC(F)(F)c1ccc2nc(-c3ccc(-c4ccc(CNCCc5ccncc5)cc4)cc3)[nH]c2c1
active: growth inhibition [1] 100% | growth inhibition [4] 100%
inactive: inhibition [2] 26% | inhibition [3] 6% | outcome [5] | outcome [6] | outcome [7] | outcome [8]

CN1CCCc2ccc(NC(=O)Nc3ccc(Cl)c(Cl)c3)cc2C1
active: growth inhibition [4] 89%
inactive: growth inhibition [1] 22% | inhibition [2] -13% | inhibition [3] -2% | outcome [5] | outcome [6] | outcome [7] | outcome [8]

CC(=O)Nc1ccc(CN2CCC(CNC(=O)c3cc(-c4cccc(Cl)c4)cs3)C2)cc1 (stereo not drawn)
inactive: growth inhibition [1] 1% | inhibition [2] 24% | inhibition [3] 2% | outcome [5] | outcome [6] | outcome [7] | outcome [8]
active: growth inhibition [4] 91%

O=S(=O)(NCCN1CCCC1)c1ccc(-c2ccc(CNC3Cc4ccccc4C3)cc2)cc1
active: growth inhibition [1] 91% | inhibition [2] 61% | growth inhibition [4] 99%
inactive: inhibition [3] 5% | outcome [5] | outcome [6] | outcome [7] | outcome [8]

O=C(NC1CC1)c1ccc(N2CCCC(COc3ccccc3F)C2)nc1 (stereo not drawn)
inactive: inhibition [2] 8% | inhibition [3] -2% | outcome [5] | outcome [6] | outcome [7] | outcome [8]
active: growth inhibition [1] 92% | growth inhibition [4] 87%

CC1(C)N=C(N)N=C(N)N1c1ccc(Br)cc1
active: inhibition [2] 52% | growth inhibition [4] 94%
inactive: growth inhibition [1] 4% | inhibition [3] 0% | outcome [5] | outcome [6] | outcome [7] | outcome [8]

CCCCNC(=O)[C@@H]1CCCN1C(=O)c1ccc(O)c(-c2ccc(Cl)c(Cl)c2)c1
inactive: inhibition [2] -1% | inhibition [3] -1% | outcome [5] | outcome [6] | outcome [7] | outcome [8]
active: growth inhibition [1] 92% | growth inhibition [4] 98%

COc1ccc(Nc2nccc(N3CCC(NC(=O)c4cccc(C#N)c4)C3)n2)cc1 (stereo not drawn)
inactive: inhibition [2] 6% | inhibition [3] -3% | outcome [5] | outcome [6] | outcome [7] | outcome [8]
active: growth inhibition [1] 93% | growth inhibition [4] 92%

Nc1cccc(CNCc2cccc(-c3cccc(-c4nc5ccccc5[nH]4)c3)c2)c1
inactive: inhibition [2] 1% | inhibition [3] -7% | outcome [5] | outcome [6] | outcome [7] | outcome [8]
active: growth inhibition [1] 84% | growth inhibition [4] 101%

O=S(=O)(c1ccc2ccccc2c1)N1CCCN(Cc2ccc(OCCCN3CCCCC3)cc2)CC1
active: growth inhibition [4] 98%
inactive: growth inhibition [1] 11% | inhibition [2] 43% | inhibition [3] -3% | outcome [5] | outcome [6] | outcome [7] | outcome [8]

CN(C)C(CNC(=O)c1cc(-c2ccncc2)c(-c2ccc(NC(=O)Nc3ccccc3)cc2)o1)c1ccccc1 (stereo not drawn)
active: growth inhibition [1] 96% | growth inhibition [4] 101%
inactive: inhibition [2] 19% | inhibition [3] 4% | outcome [5] | outcome [6] | outcome [7] | outcome [8]

COCCOc1cccc(CN2CCC(c3cc4nc(C)cc(C(F)(F)F)n4n3)C2)c1 (stereo not drawn)
inactive: inhibition [2] 25% | inhibition [3] 2% | outcome [5] | outcome [6] | outcome [7] | outcome [8]
active: growth inhibition [1] 74% | growth inhibition [4] 85%

CC(=O)Nc1ccc(CN2CCC(NC(=O)c3ccc(-c4ccc(N(C)C)cc4)s3)CC2)cc1
active: growth inhibition [1] 57% | growth inhibition [4] 100%
inactive: inhibition [2] 20% | inhibition [3] -1% | outcome [5] | outcome [6] | outcome [7] | outcome [8]

N=C(N)c1ccc(NN=Cc2ccc(Oc3ccc(C(=N)N)cc3)cc2)cc1
inactive: inhibition [2] 18% | inhibition [3] 0% | outcome [5] | outcome [6] | outcome [7] | outcome [8]
active: growth inhibition [1] 100% | growth inhibition [4] 99%

Cn1cncc1C(=O)Nc1cccc(-c2ccc(-c3nc4ccc(F)cc4[nH]3)cc2)c1
inactive: growth inhibition [1] 31% | inhibition [2] -1% | inhibition [3] -2% | outcome [5] | outcome [6] | outcome [7] | outcome [8]
active: growth inhibition [4] 101%

Cc1cc(CN2CC[C@H](NC(=O)c3ccc(Cl)c(Cl)c3)C2)ccc1OC1CCN(Cc2ccccc2)CC1
inactive: growth inhibition [1] 29% | inhibition [3] -2% | outcome [5] | outcome [6] | outcome [7] | outcome [8]
active: inhibition [2] 59% | growth inhibition [4] 98%

CCCCCCc1c(C)[nH]c2cc(OC)ccc2c1=O
inactive: inhibition [2] 10% | inhibition [3] 3% | outcome [5] | outcome [6] | outcome [7] | outcome [8]
active: growth inhibition [1] 97% | growth inhibition [4] 97%
